The results in this text go back to PubChem BioAssay (NCI).

This is part of a sample that, as a whole, favours compounds with a hit. Of some 83,000 tested, about 20% had one in any assay.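 Each cell line was grown in a 96-well plate and treated with one concentration of compound for 48 hours. Values below 10 were considered active.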 A number with no mark means an inactive call. The source made the active and inactive calls.

Test systems include T-47D breast; BT-549 breast; MDA-MB-435 melanoma; SW-620 colon; MCF7 breast; HCT-116 colon; HCC-2998 colon; KM12 colon.
Test in all cases: NCI-60 one-dose screen, 48 h (100 = growth as untreated, 0 = no growth, -100 = all killed)
Common to all, as to details: 10 µM unless noted

With `C=C(C)[C@@H]1CC[C@]2(C(N)=O)CC[C@]3(C)[C@H](CC[C@@H]4[C@@]5(C)C/C(=C/c6cccnc6)C(=O)C(C)(C)[C@@H]5CC[C@]43C)[C@@H]12`, the growth in the assay with T-47D breast was 1.22% [100 µM] (active); in the assay on BT-549 breast, 14.1% [100 µM]; with MDA-MB-435 melanoma it was 0.0948% [100 µM] (active); with SW-620 colon it was 3.53% [100 µM] (active); in the assay with MCF7 breast, 10.8% [100 µM]; in the assay with HCT-116 colon, 5.4% [100 µM] (active). Besides, the values for the growth in the assay on HCC-2998 colon and with KM12 colon were -15.9% [100 µM] (active) and -3.05% [100 µM] (active), respectively.
With `C[C@@H]1C[C@H]2C(=O)O[C@@H](C)[C@H](NC(=O)[C@H](Cc3cc(F)cc(F)c3)NC(=O)Nc3ccc(C4CC4)cc3F)C(=O)N3CCC[C@H]3C(=O)N3CCCC[C@H]3C(=O)N[C@@H](C)C(=O)N2C1`, the growth in the assay on T-47D breast was 5.43% (active); in the assay with BT-549 breast, -1.76% (active); in the assay on MDA-MB-435 melanoma it was 3.38% (active); with SW-620 colon, 27.7%; with MCF7 breast it was 12.7%; in the assay on HCT-116 colon, -4.75% (active). Also, the growth was -10.3% (active) with HCC-2998 colon and 15.6% in the assay with KM12 colon.
On to `COc1ccc(OC)c([N+](=O)[O-])c1C(=O)CNC(C)=O`, for which the growth with T-47D breast is 103%; with BT-549 breast it was 84.5%; with MDA-MB-435 melanoma, 103%; with SW-620 colon it was 106%; with MCF7 breast it was 92.7%; in the assay on HCT-116 colon, 106%. Further, the growth in the assay with HCC-2998 colon is 101%; with KM12 colon, 106%.
As for `CCN(CC)c1ccc2cc(C(Nc3ccc(Cl)cc3)c3nnnn3C(C)(C)C)c(=O)oc2c1` (configuration not stated), the growth was 71.7% in the assay with T-47D breast; 103% in the assay on BT-549 breast; 87.8% in the assay with MDA-MB-435 melanoma; 100% with SW-620 colon; 74.2% in the assay with MCF7 breast; 92% in the assay with HCT-116 colon. Besides, the growth was 105% in the assay on HCC-2998 colon and 88.7% in the assay with KM12 colon.
As to `N#CC1C(=O)NC(c2ccccc2[N+](=O)[O-])c2sc3c(F)cccc3c21` (configuration not stated), the growth is 2.51% (active) with T-47D breast; 89.2% in the assay on BT-549 breast; 102% in the assay on MDA-MB-435 melanoma; 21.9% in the assay with SW-620 colon; 23.4% in the assay on MCF7 breast; 11% with HCT-116 colon. Also, the growth in the assay with HCC-2998 colon was 93.8%; with KM12 colon it was 91.4%.
As for `C[C@H]1[C@H](C)CC[C@]2(C(=O)O)CC[C@]3(C)C(=CC[C@@H]4[C@@]5(C)C/C(=C/c6ccco6)C(=O)C(C)(C)[C@@H]5CC[C@]43C)[C@H]12`, the growth with T-47D breast is -14.3% [100 µM] (active); in the assay with BT-549 breast it was -62.5% [100 µM] (active); in the assay on MDA-MB-435 melanoma, -85.1% [100 µM] (active); with SW-620 colon it was -44.9% [100 µM] (active); with MCF7 breast, -74.7% [100 µM] (active); in the assay on HCT-116 colon, -73% [100 µM] (active). Also, the growth is -81.4% [100 µM] (active) in the assay with HCC-2998 colon and -73.5% [100 µM] (active) with KM12 colon.
As to `N#C/C(C(=O)c1ccccc1)=C1/C(=O)Nc2ccc(F)cc21`, the growth with T-47D breast was 80.5%; with BT-549 breast, 102%; with MDA-MB-435 melanoma it was 107%; in the assay on SW-620 colon it was 101%; in the assay on MCF7 breast, 96.4%; in the assay on HCT-116 colon it was 103%. Besides, the growth in the assay with HCC-2998 colon was 104%; in the assay with KM12 colon, 109%.
For `CC1(C)[C@@H](NOCCCN)CC[C@]2(C)[C@H]3C(=O)C=C4[C@@H]5C[C@](C)(C(=O)O)CC[C@]5(C)CC[C@@]4(C)[C@]3(C)CC[C@@H]12`, the growth is -29.8% [100 µM] (active) with T-47D breast; -23.2% [100 µM] (active) in the assay on BT-549 breast; -59.1% [100 µM] (active) in the assay on MDA-MB-435 melanoma; -43.3% [100 µM] (active) in the assay on SW-620 colon; -25.2% [100 µM] (active) in the assay on MCF7 breast; -87.4% [100 µM] (active) in the assay on HCT-116 colon. The growth in the assay on HCC-2998 colon was -50% [100 µM] (active); with KM12 colon, -65.8% [100 µM] (active).
Consider `COc1cc(C)cc2oc3oc(=N)c(C(=O)c4ccccc4)cc3c(=O)c12`, for which the growth is 103% with T-47D breast; 97.3% with BT-549 breast; 102% in the assay with MDA-MB-435 melanoma; 104% with SW-620 colon; 96.2% in the assay on MCF7 breast; 93.9% in the assay with HCT-116 colon. Moreover, the growth in the assay on HCC-2998 colon is 108%; with KM12 colon it was 104%.
Regarding `CC1=CC[C@@H]2C(C)(C)[C@@H](O)CC[C@@]2(C)[C@@H]1COc1ccc2ccc(=O)oc2c1`, the growth in the assay with T-47D breast was -10.1% (active); in the assay on BT-549 breast, 18%; in the assay on MDA-MB-435 melanoma, 77.6%; in the assay on SW-620 colon, 79.2%; in the assay on MCF7 breast, 77.8%; with HCT-116 colon, 44.6%. The results for the growth in the assay on HCC-2998 colon and in the assay on KM12 colon were 88% and 40.4%, respectively.
Turning to `O=C(Nc1ccc(Oc2ccc(F)cc2)c(Cl)c1)c1cccnn1`, the growth in the assay on T-47D breast is 37.6%; with BT-549 breast, 103%; in the assay with MDA-MB-435 melanoma it was 67.2%; with SW-620 colon, 94.1%; in the assay on MCF7 breast, 65.3%; in the assay with HCT-116 colon, 96.8%. The growth in the assay with HCC-2998 colon was 89.1%; with KM12 colon, 79.2%.
As for `Cc1ccc(NC(=O)N[C@@H](Cc2cc(F)cc(F)c2)C(=O)N[C@@H]2C(=O)N3CCC[C@H]3C(=O)N3CCOC[C@H]3C(=O)N[C@@H](C)C(=O)N3C[C@H](C)C[C@H]3C(=O)O[C@H]2C)cc1`, the growth is 27% in the assay on T-47D breast; 19.6% in the assay with BT-549 breast; 21% with MDA-MB-435 melanoma; 34.5% in the assay with SW-620 colon; 25% in the assay with MCF7 breast; 12.5% with HCT-116 colon. The growth was 34.5% in the assay with HCC-2998 colon and 38.9% with KM12 colon.
Take `CCN(CC)CCCCCCNc1cccc2cc(Br)cnc12`: the growth in the assay on T-47D breast is 112%; in the assay on BT-549 breast, 80.8%; with MDA-MB-435 melanoma it was 31.5%; in the assay with SW-620 colon, 56.5%; in the assay with MCF7 breast, 109%; with HCT-116 colon, 72.2%. Further, the values for the growth with HCC-2998 colon and in the assay on KM12 colon were 88.3% and 65.7%, respectively.
Regarding `N#Cc1c(Cl)nc(SCC2CO2)nc1-c1ccccc1` (configuration not stated), the growth is 97.3% in the assay on T-47D breast; 81.4% in the assay with BT-549 breast; 110% in the assay on MDA-MB-435 melanoma; 111% with SW-620 colon; 83.9% in the assay with MCF7 breast; 88.8% with HCT-116 colon. In addition, the growth in the assay with HCC-2998 colon is 111%; in the assay with KM12 colon it was 110%.
